According to PubChem BioAssay AID1460 (National Center for Advancing Translational Sciences (NCATS), 2008):
Hit rate of the full screen: of about 270,000 compounds, about 5,800 (2.1%) were called active. Another 16% or so got no clear call; they are omitted. The sample as a whole holds a higher share of actives than the screen did. A number with no mark means an inactive call. Calls follow the shape of the dose curve; as a rule, active = well fitted inhibition curve with a large enough effect; inconclusive = small, poorly fitted or top-dose-only effect; inactive = flat fitted curve, though single readings scatter.

Molecular target: Microtubule-associated protein tau (Homo sapiens) (UniProt P10636)
Sequence (P10636 561-689 P618L limits assumed): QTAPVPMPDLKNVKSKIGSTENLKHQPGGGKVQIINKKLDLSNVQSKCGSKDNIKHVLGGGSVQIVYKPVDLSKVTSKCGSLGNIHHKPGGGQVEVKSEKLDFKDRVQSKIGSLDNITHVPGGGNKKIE
Assay: qHTS for Inhibitors of Tau Fibril Formation, Thioflavin T Binding; also: nearly all actives have a fitted effect of over 55% in size
Settings: recombinant tau K18 P301L (four-repeat tau fragment), heparin-induced fibrillization, ThT fluorescence; series mostly up to 57.4 µM; activity, negative = inhibition: at the top concentration
Outline: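 Tau K18 P301L fragment (15 uM unlabeled plus 0.24 uM Alexa 594-labeled) in 100 mM sodium acetate pH 7 with compound, fibrillization induced by 20 uM heparin for 6 hr at 37 C. Thioflavin T (30 uM) added, fluorescence read after 1 hr (ex 450, em 510 nm).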
% is scaled to controls: 0 for no effect and ±100 for the full control effect; potency is read from the fitted curve at half-maximal effect.

| SMILES | activity, negative = inhibition [%] | Potency |
| --- | --- | --- |
| CC(=O)NC(Cc1ccccc1)C(=O)NC1CCN(c2ncccc2[N+](=O)[O-])CC1 (stereo unspecified) | 2.41 |  |
| CC(=O)N/N=C/c1cc2c(cc1[N+](=O)[O-])OCO2 | 4.29 |  |
| Cc1ccc(-c2ccc(/C=C(\C#N)C(N)=S)o2)c([N+](=O)[O-])c1 |  | 3.98 µM (active) |
| COc1ccc(S(=O)(=O)c2c(Nc3ccc(C)cc3)sc(C(=O)c3ccc(C)cc3)c2N)cc1 | -1.21 |  |
| CCOC(=O)c1cnc2[nH]c3ccccc3n2c1=O | 6.45 |  |
| COc1ccccc1-c1nnc(SCC(N)=O)o1 | 7.71 |  |
| CCOC(=O)c1c(NC(=S)NC(=O)c2ccco2)sc2c1CCCC2 | -18 |  |
| CCc1nnc(NC(=O)/C=C/c2ccc(C)o2)s1 | -4.8 |  |
| O=C(CNC(=O)C(c1ccccc1)c1ccccc1)N/N=C\c1ccc2c(c1)OCO2 | 3.78 |  |
| CC1CN(C(=O)N2CCC(C(=O)NCc3ccco3)CC2)c2cc(Cl)ccc2O1 (stereo unspecified) |  | 31.6 µM (active) |
| Cc1noc(C)c1/C=N/Nc1ccc2ccccc2n1 | -14.4 |  |
| CCc1nc2cccnc2n1-c1ccc(CC(=O)Nc2c(C)cccc2C)cc1 | -7.47 |  |
| CCCOc1ccc(NC(=O)CC2C(=O)N(c3ccccc3)C(=O)N2Cc2ccco2)cc1 (stereo unspecified) | -1.41 |  |
| CCCN(CCC)C(=O)Cn1c(=O)n(-c2ccc(Cl)cc2)c(=O)c2c3c(sc21)CCCCC3 | 2.08 |  |
| COC(=O)c1sc(=S)n(-c2ccccc2)c1N | -17 |  |
| O=C(Nc1nc(-c2ccc(-c3ccccc3)cc2)cs1)c1cnccn1 | -14.1 |  |
| Cc1ccc(Nc2c3c(nc4ccccc24)CCC3)cc1 | -3.18 |  |
| Cc1coc2c(O)cc3c(c12)OC1(N2CCCCC2)C(=O)NCCCC31 (stereo unspecified) |  | 15.8 µM (active) |
| CC1=C(c2ccc(C)c(C)c2)S(=O)(=O)NC1=NCc1ccccc1Cl | -5.79 |  |
| c1ccc(Nc2nc(-c3ccncc3)cs2)nc1 | -22.3 |  |
| CCOc1ccc(OCC)c(NC(=O)c2cc(C)nc3c2c(C)nn3-c2cccc(Cl)c2C)c1 | -9.07 |  |
| O=C1c2ccccc2C(=O)c2c1cccc2N1CCN(Cc2ccccc2)CC1 |  | 14.1 µM (active) |
| C/C(CC1CC(C)(C)OC1=O)=N/Nc1nc(-c2ccccc2)cs1 (stereo unspecified) |  | 25.1 µM (active) |
| COc1ccc(-c2cc(C(=O)NCc3cc(OC)c(OC)c(OC)c3)[nH]n2)cc1 | -1.22 |  |
| CN(C)c1ccc(/C=N/Nc2cc(N3CCOCC3)nc(N3CCOCC3)n2)cc1 |  | 7.94 µM (active) |
| CCOc1ccc(N=C2NC(=O)S/C2=C\c2ccc(O)cc2)cc1 |  | 3.55 µM (active) |

| SMILES | activity, negative = inhibition [%] | Potency |
| --- | --- | --- |
| Cc1nonc1NC(=O)CSc1nc2ccccc2cc1C#N |  | 1.78 µM (active) |
| CCOC(=O)c1cc2n(c1N)-c1ccccc1C2=O |  | 14.1 µM (active) |
| COCCNC(=O)CCCN1C(=O)c2ccccc2Sc2ncccc21 | -0.918 |  |
| C=CCOc1ccc(/C=N/NC(=O)C(C)Sc2ccccn2)cc1OCC (stereo unspecified) | -0.608 |  |
| Cn1nnnc1SCCCNCc1cccc(OCc2ccc(Cl)cc2)c1 | -14.2 |  |
| COc1cc(Cl)c(NC(=O)CC(C)S(=O)(=O)c2cc3c(cc2C)NC(=O)CO3)c(OC)c1 (stereo unspecified) | 2.57 |  |
| O=C1OC(NC(=O)c2ccccc2)C(N2CCOCC2)=C1Cl (stereo unspecified) | -9.42 |  |
| CC1=C/C(=N\S(=O)(=O)c2ccccc2)C(C(C)C)=CC1=O | 0.736 |  |
| CN(CC(=O)Nc1ccc(N2CCOCC2)cc1)CC(=O)Nc1ccccc1[N+](=O)[O-] | -7.06 |  |
| O=C(Nc1cccc2ncccc12)c1ccc(-c2ccc(Cl)cc2Cl)o1 | -12.8 |  |
| COc1ccc(/C=C/C(=O)c2cc(Br)ccc(=O)c2O)cc1 |  | 4.47 µM (active) |
| CCOC(=O)c1sc(NC(=O)COc2ncnc3ccccc23)c(C(=O)OCC)c1C | 13.3 |  |
| Cc1cc(C)cc(NC(=O)Cn2nc(N3CCN(c4ccccc4)CC3)ccc2=O)c1 | -11.4 |  |
| O=C(O)/C=C/C(=O)NNc1ccc([N+](=O)[O-])cc1 |  | 15.8 µM (active) |
| Cc1ccc(CNS(=O)(=O)c2ccc(-c3cc(C(F)(F)F)on3)s2)cc1 | 13.6 |  |
| COc1ccccc1Nc1c2c(nc3ccc(NC(=O)/C=C/c4cc(OC)c(OC)c(OC)c4)cc13)CCCC2 |  | 14.1 µM (active) |
| O=c1[nH]c2c(c(=O)n1Cc1ccccc1)CCC2 | -1.52 |  |
| CCOc1ccccc1C(=O)NCC(c1ccc(N(C)C)cc1)N1CCCC1 (stereo unspecified) | 5.21 |  |
| COc1ccc(N2C(=O)CC(Nc3ccc(F)cc3)C2=O)c([N+](=O)[O-])c1 (stereo unspecified) | 4.24 |  |
| C/C(=N\NC(=O)c1cccnc1)c1ccc(-c2ccccc2)cc1 | -9.51 |  |
| Cc1cc(C)c(C#N)c(SCC(=O)Nc2ccccc2)n1 | 4.95 |  |
| O=C(Nc1cccc2ncccc12)C(Cl)(Cl)Cl | 8.69 |  |
| O=C(Nc1ccc(N2CCOCC2)cc1)c1ccc(-c2ccccc2[N+](=O)[O-])o1 |  | 2.24 µM (active) |
| CN(C)c1ccnc2sc(C(=O)c3ccccc3)c(N)c12 | -18.6 |  |
| COc1ccc(Cl)cc1C(=O)NNC(=S)NC1CCCC1 | -2.82 |  |
